We go through 18 molecules from PubChem BioAssay (NCATS).

SMILES strings stand for the structures. Results filed as inconclusive are left out. Active and inactive are the calls of the source. The call rests on the fitted dose curve; in most records, active means well fitted cell-killing curve with a large enough effect; inconclusive means small, poorly fitted or top-dose-only effect, or effect the other way; inactive means no such curve, though single readings can be large or run the other way.

A short description of assay [1]: Quantitative High-Throughput drug screen in 47 multiple myeloma cell lines against the NCATS MIPE library collection: VP6_DJ cell viability assay (AID 1919867). Further: nearly all actives have a fitted effect of over 40% in size. In outline:
(§1)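 Myeloma cells (500/well) treated with MIPE 4.0 compounds for 48 h at 37 °C, 5% CO2. Viability read as ATP via CellTiter-Glo luminescence after 5 min at RT; DMSO-only wells = 100%, media-only = 0% viability.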

Assay [2] is described as follows: Quantitative High-Throughput drug screen in 47 multiple myeloma cell lines against the NCATS MIPE library collection: UTMC2_PLB cell viability assay (AID 1919868). Further: nearly all actives have a fitted effect of over 55% in size. As to conditions: CellTiter-Glo ATP luminescence, 48 h; viability (% of DMSO control): at 45.8 µM (top of the series). The procedure, abridged: as §1
On the technique in general: In ATP-based viability assays light output follows the ATP content of the culture.

The nature of assay [3]: Quantitative High-Throughput drug screen in 47 multiple myeloma cell lines against the NCATS MIPE library collection: PE2_PLB cell viability assay (AID 1919869). Further: nearly all actives have a fitted effect of over 35% in size. The procedure, abridged: as §1
The nature of assay [4]: Quantitative High-Throughput drug screen in 47 multiple myeloma cell lines against the NCATS MIPE library collection: PCM6_Riken cell viability assay (AID 1919870). Further: nearly all actives have a fitted effect of over 30% in size. The procedure, abridged: as §1
Assay [5] in a line: Quantitative High-Throughput drug screen in 47 multiple myeloma cell lines against the NCATS MIPE library collection: RPMI8226_ATCC cell viability assay (AID 1919871). Further: nearly all actives have a fitted effect of over 30% in size. The procedure, abridged: as §1
The nature of assay [6]: Quantitative High-Throughput drug screen in 47 multiple myeloma cell lines against the NCATS MIPE library collection: OPM2_DSMZ cell viability assay (AID 1919872). Further: nearly all actives have a fitted effect of over 30% in size. In outline:
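Myeloma cells (500 per well) were exposed to MIPE 4.0 compounds by pin transfer and incubated 48 hours at 37C, 5% CO2. Viability was read as ATP by CellTiter-Glo luminescence, normalised to DMSO (100%) and media-only (0%) wells.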

A short description of assay [7]: Quantitative High-Throughput drug screen in 47 multiple myeloma cell lines against the NCATS MIPE library collection: KMS11_JCRBsus cell viability assay (AID 1919873). Further: nearly all actives have a fitted effect of over 50% in size. The procedure, abridged:
as §1

Assay [8] in a line: Quantitative High-Throughput drug screen in 47 multiple myeloma cell lines against the NCATS MIPE library collection: XG1_PLB cell viability assay (AID 1919866). Further: nearly all actives have a fitted effect of over 35% in size. The procedure, abridged: as §1
The nature of assay [9]: Quantitative High-Throughput drug screen in 47 multiple myeloma cell lines against the NCATS MIPE library collection: KMS28BM_JCRB cell viability assay (AID 1919874). Further: nearly all actives have a fitted effect of over 35% in size. In outline:
as §1
Potency means the concentration at half of the fitted maximal effect.

Turning to `CCOc1cc2c(c(F)c1OCC)C(=N)N(CC(=O)c1cc(N3CCOCC3)c(OC)c(C(C)(C)C)c1)C2`, the Potency in assay [1] was 9.35 µM (active); in assay [2] it was 7.43 µM (active); in assay [3] it was 20.9 µM (active); in assay [4], 7.43 µM (active); in [5] it was 18.7 µM (active); in assay [6] it was 18.7 µM (active). The Potency in assay [7] is 7.43 µM (active).
Take `Cc1ccc(-n2[nH]c(C)c(N=Nc3cccc(-c4cccc(C(=O)O)c4)c3O)c2=O)cc1C`: the Potency is 23.5 µM (active) in assay [8], 26.4 µM (active) in assay [3] and 23.5 µM (active) in assay [7].
For the molecule `CCCCCN=C(N)NN=Cc1c[nH]c2ccc(OC)cc12`, the Potency in assay [8] is 2.35 µM (active); in assay [3], 4.18 µM (active); in [5] it was 14.8 µM (active); in assay [6], 10.5 µM (active); in assay [7], 2.64 µM (active).
As to `CCCCCCCCCCCC(CC1OC(=O)C1CCCCCC)OC(=O)C(CC(C)C)NC=O` (centres undefined), the Potency entry in [8], in assay [3], in assay [7] and in assay [9] was “inactive” each time. Also, the figures for the Potency in [4] and in [5] were 4.69 µM (active) and 18.7 µM (active), respectively.
On to `CC(=O)O[C@]1(C(C)=O)CC[C@H]2[C@@H]3C=C(C)C4=CC(=O)CC[C@]4(C)[C@@H]3CC[C@@]21C`, for which the Potency is 6.62 µM (active) in assay [8], 6.62 µM (active) in assay [4] and 14.8 µM (active) in assay [5]. Besides, the Potency result in assay [6] and in [9] was “inactive” each time.
`CCNC(=O)c1cc2c(-c3cc(OCCN4CCCC4)c(Cl)cc3Cl)nc(N)nc2s1`: the Potency in assay [1] is 0.743 µM (active); in [2] it was 1.48 µM (active); in [3], 1.66 µM (active); in assay [4], 0.743 µM (active); in assay [5], 1.18 µM (active); in [6], 2.96 µM (active). The Potency in [7] is 0.59 µM (active); in assay [9] it was 1.32 µM (active).
Regarding `C=CC1=C(C(=O)O)N2C(=O)[C@@H](NC(=O)C(=NO)c3csc(N)n3)[C@H]2SC1`, the Potency entry in assay [8], in [3], in assay [5], in assay [6] and in [9] was “inactive” in each case. The Potency in assay [4] was 11.8 µM (active).
In the case of `Cn1cc(C[C@@H](N)C(=O)O)c2ccccc21`, the Potency entry in [8], in assay [3], in assay [5] and in [6] was “inactive” each time.
As for `C=C1C[C@@]2(O)O[C@@]3(C[C@H]2C(C)C)[C@H](C)CC[C@H]13`, the Potency entry in [1], in assay [2], in assay [3], in assay [4], in assay [5] and in assay [6] was “inactive” in each case.
Consider `Cn1c(Nc2ccc(C(F)(F)F)cc2)nc2cc(Oc3ccnc(-c4ncc(C(F)(F)F)[nH]4)c3)ccc21`, for which the Potency in [1] was 13.2 µM (active); in [2], 16.6 µM (active); in [3], 16.6 µM (active); in assay [4], 1.87 µM (active); in assay [5], 16.6 µM (active).
For the molecule `OCC(O)C(O)C(O)CO` (centres undefined), the Potency entry in assay [8], in [3], in assay [4] and in assay [6] was “inactive” in each case.
Take `COc1cc(C)c(C=CC(C)=CC=CC(C)=CC(=O)O)c(C)c1C`: the Potency entry in [8], in assay [6], in assay [7] and in assay [9] was “inactive” each time. The Potency in assay [5] was 1.48 µM (active).
Turning to `CCCCC(=O)O[C@]1(C(=O)CO)[C@@H](C)C[C@H]2[C@@H]3CCC4=CC(=O)C=C[C@]4(C)[C@@]3(F)[C@@H](O)C[C@@]21C`, the Potency entry in assay [8], in assay [3], in assay [6] and in assay [9] was “inactive” in each case. Also, in assay [5], the Potency is 0.0118 µM (active).
`NC(=O)c1cccc(-c2cccc(OC(=O)NC3CCCCC3)c2)c1`: the Potency result in assay [1], in assay [2], in [3], in assay [4], in assay [5] and in [6] was “inactive” each time. In addition, in assay [7], the Potency result is “inactive”.
As to `CCCCCCCN(CC)CCCC(O)c1ccc(NS(C)(=O)=O)cc1` (centres undefined), the Potency in assay [8] was 18.7 µM (active). Also, the Potency result in assay [5] and in [9] was “inactive” in each case.
As to `CCN(CC)CCNC(=O)c1c(C)[nH]c(C=C2C(=O)Nc3ccc(F)cc32)c1C`, the Potency in assay [1] was 1.52 µM (active); in assay [2] it was 0.54 µM (active); in assay [3] it was 2.15 µM (active); in assay [4], 1.52 µM (active); in assay [5] it was 10.8 µM (active); in assay [6] it was 6.05 µM (active). The results for the Potency in assay [7] and in assay [9] were 1.52 µM (active) and 5.4 µM (active), respectively.
With `Oc1cc2c(cc1O)C1c3ccc(O)c(O)c3OCC1(O)C2` (centres undefined), the Potency entry in [8], in assay [5], in assay [6], in assay [7] and in [9] was “inactive” in each case. Moreover, the Potency in [3] is 20.9 µM (active).
With `COc1ccc(S(=O)(=O)Nc2cccnc2Nc2ccc(O)cc2)cc1`, the Potency is 0.0166 µM (active) in [8]; 0.148 µM (active) in assay [3]; 0.235 µM (active) in assay [4]; 0.526 µM (active) in assay [5]; 0.118 µM (active) in [6]; 0.0332 µM (active) in assay [9].
